From PubChem BioAssay come the findings set out here.

The structures appear in SMILES notation. Where “and” joins values, the source holds several entries; their conditions need not be identical. Equal values may be shown once. Calls of active or inactive are those of the source. Unless noted, how the calls were made is not given here.

The nature of assay [1]: P. berghei load reduction in hepatocytes – cell-based, HepG2, luciferase luminescence, HepG2 viability, primary screen (AID 624349; in the data active means parasite load remaining mostly below about 12%, no sharp cut-off; inactive means mostly above about 10%;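 further: 100% = mean of DMSO negative control wells on the same plate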). To be noted: P. berghei liver stage in HepG2, luciferase luminescence, concentration not given here; parasite load remaining: stronger effect = lower value; viability: measured here: HepG2 viability without parasites.
Assay [2] in a line: signal quenchers or enhancers, Cy5 substrate/SSB – biochemical, NIH Clinical Collection, E. coli SSB, artefact control for HCV NS3 helicase inhibitor project (AID 743268). To be noted: Cy5-oligo bound E. coli SSB, fluorescence interference.
Assay [3] concerns Hepatitis C virus NS3 helicase. The assay can be described thus: blockers of NS3h binding to DNA – biochemical, fluorescence polarization, NIH Clinical Collection, primary screen (AID 743270). Particulars: NS3 helicase binding to Cy5-dT15 DNA, stronger effect = higher value, concentration not given here. In general terms: Polarisation of emitted light reports the rotation of a fluorescent probe.

For assay [4], the target named is Single-stranded DNA-binding protein (Escherichia coli (strain K12)) (UniProt P0AGE0). The assay can be described thus: SSB-ssDNA binding inhibitors – biochemical, fluorescence polarization, NIH Clinical Collection, counter-screen for HCV NS3 helicase inhibitor project (AID 743271; in the data active means inhibition above about 28%). Particulars: E. coli SSB-DNA binding, stronger effect = higher value, concentration not given here.

A short description of assay [5]: compounds distorting NS3 helicase fluorescence signal – biochemical, NIH Clinical Collection, artefact control for HCV NS3 helicase inhibitor project (AID 743272).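 Further: HCV NS3 helicase with a Cy5 labelled single stranded DNA probe.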 Particulars: fluorescence interference counterscreen, HCV NS3 helicase assay; stronger effect = lower value. A general note: A counterscreen serves to expose hits that act by an unwanted route or on another target.

Assay [6] is described as follows: Wnt pathway potentiators raising nuclear beta-catenin – imaging, WNT3A-conditioned medium, mouse C2C12, NPC library, primary screen (AID 1117326; in the data active means nuclear beta-catenin stimulation mostly above about 4.2%, no sharp cut-off; inactive means mostly below about 10%). To be noted: stronger effect = higher value.
The subject of assay [7] is Hepatitis C virus NS3 helicase. The assay is described as follows: blockers of NS3h binding to ssDNA – biochemical, fluorescence polarization, LOPAC1280 library, primary screen (AID 687035; in the data active means inhibition above about 37%). To be noted: Purified HCV NS3 helicase, Cy5-dT15 ssDNA binding fluorescence polarization; stronger effect = higher value; concentration not given here.
A short description of assay [8]: compounds altering Cy5-DNA-NS3h complex signal – biochemical, LOPAC1280, artefact control for HCV NS3 helicase inhibitor project (AID 687037). Particulars: Cy5-DNA-NS3h complex fluorescence interference counterscreen.
Assay [9] has as its system Neuropilin-2 / VEGF-C interaction (human). The assay can be described thus: small molecules blocking Neuropilin-2/VEGF-C interaction – biochemical, microplate binding format, z-score (AID 743281). To be noted: microplate NRP2/VEGF-C binding assay; stronger effect = lower value.

On to `CC(N)C12CC3CC(CC(C3)C1)C2` (centres undefined), for which the parasite load remaining in assay [1] is 59.2% (inactive) and 69.6% (inactive) and 54.8% (inactive). The viability in assay [1] was 94.8% and 97.2% and 73%. Besides, the fluorescence ratio in [2] is 1.02 (inactive); in assay [5], 1.03 (inactive). Further, the results for the inhibition in assay [3] and in [4] were -2.27% (inactive) and 1.81% (inactive), respectively. Besides, the nuclear beta-catenin stimulation in [6] (at 10 µM) was 1.8% (inactive); in assay [6] (stimulation, at 2 µM) it was 0.3%.

Take `Cc1onc(-c2ccccc2)c1C(=O)N[C@@H]1C(=O)N2[C@@H]1SC(C)(C)[C@@H]2C(=O)O`: in assay [1], the parasite load remaining is 27.2% (inactive) and the viability was 72.5%. For the same compound, the nuclear beta-catenin stimulation in [6] (at 10 µM) is -2.3% (inactive). Besides, the nuclear beta-catenin stimulation in assay [6] (stimulation, at 2 µM) was found to be 0.5%.

`O=C(NCCN1CCOCC1)c1ccc(Cl)cc1`: the parasite load remaining in assay [1] is 153% (inactive) and 134% (inactive). In addition, the viability in assay [1] is 108% and 80.7%. Further, the inhibition in assay [7] was -6% (inactive); in assay [3], 5.94% (inactive); in assay [4], 8.37% (inactive). The fluorescence ratio (interference) in assay [8] was 0.9 (inactive). Also, the values for the fluorescence ratio in [2] and in [5] were 1.03 (inactive) and 0.99 (inactive), respectively. For the same compound, the z-score in assay [9] is -0.561 (inactive). Besides, the nuclear beta-catenin stimulation in assay [6] (at 10 µM) is 0.1% (inactive); in [6] (stimulation, at 2 µM), 0.4%.

Regarding `CCCCc1nc(Cl)c(CO)n1Cc1ccc(-c2ccccc2-c2nn[nH]n2)cc1`, in [1], the parasite load remaining was 128% (inactive) and 49.4% (inactive); the viability is 84.8% and 98.4%. For the same compound, the nuclear beta-catenin stimulation in assay [6] (at 10 µM) is 2.6% (inactive). In addition, the nuclear beta-catenin stimulation in assay [6] (stimulation, at 2 µM) stood at 2.1%.

`Cc1cc2nc3c(=O)[nH]c(=O)nc-3n(C[C@H](O)[C@H](O)[C@H](O)CO)c2cc1C`: in [1], the parasite load remaining was 147% (inactive) and the viability came to 99.8%. Besides, in assay [6] (at 10 µM), the nuclear beta-catenin stimulation is 4.5% (inactive). The nuclear beta-catenin stimulation in [6] (stimulation, at 2 µM) was determined as 2.2%.

Consider `O=C(O)CN1C(=O)c2cccc3cccc(c23)C1=O`, for which, in assay [1], the parasite load remaining was 30.8% (inactive) and the viability is 96.3%. In assay [6] (at 10 µM), the nuclear beta-catenin stimulation was -0.2% (inactive). The nuclear beta-catenin stimulation in assay [6] (stimulation, at 2 µM) came to 0.9%.

As to `COC(=O)CCc1ccc(OCC(O)CNC(C)C)cc1` (centres undefined), in [1], the parasite load remaining is 82.9% (inactive) and 30.6% (inactive). In addition, the viability in [1] was 72.2% and 73%. Moreover, the fluorescence ratio in assay [2] is 1.05 (inactive); in [5], 1.01 (inactive). Also, the inhibition is -1.98% (inactive) in assay [3] and -5.49% (inactive) in assay [4]. Moreover, in [9], the z-score is 0.0866 (inactive). The nuclear beta-catenin stimulation in assay [6] (at 10 µM) was -2% (inactive); in assay [6] (stimulation, at 2 µM), 0.1%.

Regarding `CN(CCCN1c2ccccc2CCc2ccccc21)CC(=O)c1ccc(Cl)cc1`, in [1], the parasite load remaining was 66.2% (inactive). Moreover, the viability in [1] was determined as 68.6%. Further, the fluorescence ratio in assay [2] was 0.86 (inactive); in [5] it was 1.21 (active). Also, the figures for the inhibition in assay [3] and in [4] were 7.52% (inactive) and 2.98% (inactive), respectively. Besides, the call in [9] was inactive. Also, the nuclear beta-catenin stimulation in assay [6] (at 10 µM) was 1.2% (inactive); in assay [6] (stimulation, at 2 µM) it was -1.4%.

Turning to `C[C@]12CCC(=O)C=C1C=C[C@@H]1[C@@H]2CC[C@@]2(C)[C@H]1CC[C@@]21CCC(=O)O1`, in assay [1], the parasite load remaining was 17.5% (inactive) and the viability was found to be 73%. Also, in assay [6] (at 10 µM), the nuclear beta-catenin stimulation was 2.7% (inactive). The nuclear beta-catenin stimulation in assay [6] (stimulation, at 2 µM) worked out at 1.9%.

As to `C[C@@H]1CN(c2c(F)c(N)c3c(=O)c(C(=O)O)cn(C4CC4)c3c2F)C[C@H](C)N1`, in assay [1], the parasite load remaining is 16.6% (inactive) and the viability came out at 70%. Also, the nuclear beta-catenin stimulation in [6] (at 10 µM) was -1.1% (inactive). In addition, the nuclear beta-catenin stimulation in assay [6] (stimulation, at 2 µM) was -1.1%.

`CCOC(=O)O[C@]1(C(=O)OCCl)CC[C@H]2[C@@H]3CCC4=CC(=O)C=C[C@]4(C)[C@H]3[C@@H](O)C[C@@]21C`: in assay [1], the parasite load remaining is 196% (inactive). Also, the viability in assay [1] came out at 72.9%. Further, the figures for the fluorescence ratio in assay [2] and in assay [5] were 1.04 (inactive) and 1.05 (inactive), respectively. Moreover, the values for the inhibition in assay [3] and in assay [4] were -0.4% (inactive) and 4.52% (inactive), respectively. The nuclear beta-catenin stimulation was -1.2% (inactive) in assay [6] (at 10 µM) and -0.3% in assay [6] (stimulation, at 2 µM).

The viability is a read-out of living cells in per cent, often relative to untreated cells. One may read the inhibition as the relative decrease from the control value, in per cent.
